Sampled rows, rich in hits. Any-hit rate of the full collection: about 19%.
Cycloheximide cs: affects cycloheximide protein synthesis inhibition readout, counter-screen; hit rate 12% among 300,000; cell reporter, cycloheximide protein synthesis inhibition counterscreen; max response, %; in the data active = max response mostly above about 13%, no sharp cut-off; inactive = mostly below about 14%; also: read at 38.3 µM for the half of the compounds with a filed dose; 0% is about no effect
SARS PLpro yeast: blocks SARS-CoV papain-like protease in a yeast assay. AID 485353. Potency, µM (top dose mostly 32.9 µM), inactives show at the highest dose activity, positive = growth rescue, usual class: activators. S. cerevisiae expressing SARS-CoV PLpro, growth rescue. hit rate 0.19% among 330,000; calls by dose curve; also: potency is read from the fitted curve at half-maximal effect; 0% is about no effect; nearly all actives have a fitted effect of over 55% in size
Pf growth 48h: P. falciparum growth inhibition at 48 hours (one generation); P. falciparum luciferase growth in erythrocytes, 48 h; Potency, µM (top dose mostly 28.7 µM), without a hit: at the highest dose activity change, negative = inhibition, actives largely listed as inhibitors; hit rate 5.9% among 310,000; also: potency is read from the fitted curve at half-maximal effect; % is scaled to controls: 0 for no effect and ±100 for the full control effect
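First compound was added to culture medium, then infected red cells at 0.1% parasitemia and 2% hematocrit (final). After incubation at 37 C under 5% CO2, luciferase detection reagent was dispensed and light output recorded.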
AMA1-RON2 inh: AMA1-RON2 (P. falciparum) interaction inhibition. AlphaScreen AMA1-biotinylated RON2 peptide binding. Potency, µM (highest dose often 58.2 µM), for the others: top-dose activity change, negative = inhibition, most hits filed as inhibitors. hit rate 0.2% among 360,000. AID 720542;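 also: potency is read from the fitted curve at half-maximal effect; 0% = vehicle wells and -100% = peptide control; nearly all actives have a fitted effect of over 45% in size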
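AMA1 (3D7) with his tag at 25 nM final met compounds first, then biotinylated RON2 peptide at 25 nM; detection used donor plus acceptor beads, 10 µg/mL apiece, read by AlphaScreen after 30 min at room temperature.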
Pf growth 96h: P. falciparum growth inhibition at 96 hours; P. falciparum luciferase reporter growth, 96 h; Potency, µM (top dose mostly 28.7 µM), for the others: at the top dose activity change, negative = inhibition, actives largely listed as inhibitors; hit rate 6.9% among 320,000; also: potency is read from the fitted curve at half-maximal effect; % is scaled to controls: 0 for no effect and ±100 for the full control effect
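Luminescence readout: decreased luciferase signal marks inhibited growth of reporter-expressing P. falciparum in infected red cells (2% hematocrit, 0.05% parasitemia final), exposed to compound two generations (96 h, 37 C, 5% CO2).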
Shiga inhibitor: blocks Shiga toxin action in Vero cells. Vero cells, Shiga toxin protein synthesis inhibition reporter. inhibition, % at 38.7 µM. hit rate 9.2% among 290,000. AID 2315; in the data active = inhibition mostly above about 28%, no sharp cut-off; inactive = mostly below about 43%; also: 0% is about no effect
Starred values were filed as active, the others as inactive; ? = inconclusive; / = no result shown; + = active, no number; [ ] = dose if it differs, or a comment. Unless noted, calls follow the shape of the dose curve; as a rule, active = well fitted curve in the direction sought with a large enough effect; inconclusive = small, poorly fitted or top-dose-only effect, or another doubt; inactive = no such curve, though single readings can be large; an effect the other way counts as inactive or inconclusive.

SMILES	Cycloheximide cs	SARS PLpro yeast	Pf growth 48h	AMA1-RON2 inh	Pf growth 96h	Shiga inhibitor
COc1cccc(CNC(=O)[C@@H]2CCCN2C(=O)[C@@H]2CCCN2S(=O)(=O)c2ccc(OC)c(C)c2)c1	/	/	/	-5%	/	/
COC(=O)c1c(-c2ccc(C)cc2)csc1NC(=S)NC(=O)c1cc(OC)cc(OC)c1	-4	-19%	?	2%	8.3µM*	7
O=C(C1=C[C@@H](c2ccccc2)C[C@@H](OCCCCO)O1)N1CCOCC1	6	-1%	-11%	17%	-2%	-3
CCOC(=O)N1CCN(Cc2ccc(O)c3ncccc23)CC1	-2	8%	?	-82%	-19%	3
Cc1ccc(C(=O)Nc2sc3c(c2C(=O)NCc2ccco2)CCCC3)cc1	13	11%	/	-14%	?	34
COc1ccc(-c2cc(C(=O)NN)[nH]n2)cc1	22*	-27%	65%	-4%	32%	+
COc1cccc(C2=NOC(C(=O)Nc3cc(C)on3)C2)c1 (stereo not given)	3	1%	-6%	5%	-7%	-3
O=C1C2C(c3ccccc3)C=CC(c3ccccc3)C2C(=O)N1c1ccccn1 (stereo not given)	2	-6%	33%	9%	1.3µM*	-7
COc1ccc(/C=N/NC(=O)c2cc3c(OC)ccc(OC)c3[nH]2)cc1O	7	2%	3.7µM*	-2%	?	9
CCOc1ccc(CSc2nc(C)cc(COC)c2C#N)cc1OCC	-3	-6%	13µM*	9%	-15%	6
CN(C)c1ccc(/C=N/NC(=O)CNC(=O)/C=C/c2ccccc2)cc1	30*	-5%	115%	-9%	6%	30*
CCO[C@@H]1OC(C(N)=O)=C[C@H](C2CC2)[C@H]1CCCO	/	/	/	-4%	/	/
Cn1c(=O)c2c(nc(SCCN3CCOCC3)n2C)n(C)c1=O	-4	3%	?	4%	3.7µM*	-11
O=C(c1ccc(CS(=O)Cc2ccc(Cl)cc2)o1)N1CCN(c2ccccn2)CC1 (stereo not given)	4	1%	-27%	4%	10µM*	12
CN1C(=O)c2cccc3c(N(C)C)ccc(c23)C1=O	-1	-5%	15%	-2%	-48%	-13
Fc1ccc(-c2ccnc3nc(N4CCOCC4)nn23)cc1	-2	-3%	28%	-2%	?	-6
Nc1nc2ccccc2n1/N=C/c1ccc(-c2ccccc2)o1	25*	6%	20%	-16%	14%	72*
O=C(CN1C(=O)c2cccnc2Oc2ccc(Cl)cc21)NCCCc1ccccc1	0	6%	?	-8%	77%	-11
COc1ccc(C(=O)/C=C/c2ccc(N3CCCCC3)c([N+](=O)[O-])c2)cc1	-2	6%	-80%	?	?	-9
COc1ccc(Cn2ncc3c4sc(C)cc4n(C)c3c2=O)cc1	-2	/	/	/	/	20
O=C1c2ccccc2CCCC12N=NCC2c1cccc2ccccc12 (stereo not given)	-4	-30%	2.6µM*	-22%	1.9µM*	7
CC(C)N1CCN(c2ccncc2S(=O)(=O)N2CCN(C)CC2)CC1	/	/	/	1%	/	/
COc1ccc(C(O)c2nc3ccccc3n2C(C)C)cc1 (stereo not given)	-4	1%	?	31%	-18%	12
CC(=O)c1ccc(C(=O)Nc2sc3c(c2C(N)=O)CCN(Cc2ccccc2)C3)cc1	-1	4%	?	/	?	-1
Cc1cc(C2=NNC(=NC3CC3)SC2)c(C)n1-c1ccccc1F	3	-25%	?	20%	?	-21
SMILES	Cycloheximide cs	SARS PLpro yeast	Pf growth 48h	AMA1-RON2 inh	Pf growth 96h	Shiga inhibitor
O=C(CCCn1nnnc1CN1CCOCC1)N1CCN(c2ccccc2F)CC1	-1	?	12%	-16%	21%	-29
O=C(Nc1ccccc1C(=O)N/N=C/c1ccc(F)cc1)c1ccccc1Br	17*	-2%	?	20%	?	17
CCS(=O)(=O)N1Cc2ccccc2CC1C(=O)Nc1nnc(SCc2c(Cl)cccc2Cl)s1 (stereo not given)	-1	20%	?	22%	?	-4
O=C(CCNC(=O)c1ccccc1Cl)NCC1COc2ccccc2O1 (stereo not given)	/	0%	?	-3%	1%	/
CC1Cc2ccccc2N1C(=O)CSc1nc2c(c(=O)n(C)c(=O)n2C)n1Cc1ccccc1 (stereo not given)	-1	13%	5.9µM*	-8%	-22%	15
O=C(O)c1cccc2c1C(=O)c1ccccc1-2	-2	0%	-1%	0%	5%	6
CCO[C@@H]1OC(C(=O)N2CCN(C)CC2)=C[C@H](C2CCCCC2)[C@H]1CCCO	-4	-1%	-2%	20%	-20%	-10
Cc1ccsc1/C=C1\Oc2cc(OCC(=O)c3ccccc3)ccc2C1=O	10	21%	32%	-2%	41%	18
COC(=O)CN1C(=S)N(c2ccc(OC)cc2)C(=O)/C1=C/c1ccc(N2CCOCC2)cc1	1	-1%	?	-18%	-1%	16
CCCc1ccc(OCCNC(=O)CC)cc1	16*	3%	0%	-4%	/	22
CCCn1c(/C=C/c2cc[n+](C)cc2)nc2ccccc21	-3	-6%	?	-1%	13µM*	-6
O=C(c1ccc(Cl)cc1)c1ccc(OCC(=O)N2CCOCC2)cc1	16	-6%	31%	6%	87%	20
COCCCNC(=O)CNC(=S)N(Cc1ccccc1)Cc1cccnc1	-3	1%	36%	-5%	10µM*	-9
C/C(CC(=O)Nc1ccc2c(c1)OCCO2)=N\NC(=O)c1ccccc1F	30*	-6%	21%	45%	29%	79*
NS(=O)(=O)c1ccc(CCNCc2ccccc2OCc2ccc(Cl)cc2)cc1	-5	1%	10µM*	0%	?	/
O=C1CSC(c2cccnc2)N1Cc1ccc(Cl)cc1 (stereo not given)	-3	-1%	0%	3%	20%	-16
CCCCCCCCCCC(C)=O	-5	/	/	/	/	-6
COc1ccccc1/C=C/CN1CCCC(CCC(=O)NCc2ccccc2F)C1 (stereo not given)	-1	-2%	?	-8%	?	-17
OCC1(Cc2ccccc2)CCCN(C2CCCC2)C1 (stereo not given)	-2	0%	?	-1%	22%	-17
Cc1cccc(-n2cc(CN3CCN(Cc4nccn4C)CC3)c(-c3cccc(F)c3)n2)c1	29*	0%	3.3µM*	30%	-11%	53*
OCCc1ccc(O)c(-n2nc3ccccc3n2)c1	22*	-4%	88%	-1%	109%	59*

Compound activity as filed in PubChem BioAssay.
